Reference: PubChem BioAssay (NCI)
About 83,000 compounds went through this panel and 20% of them were active in at least one assay; those are over-represented in the sample as a whole.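 Assay: single dose, 48 h. Readout: percent growth (0 = no net growth; negative = cell death). Active: <10.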 Unmarked numbers belong to inactive results. Active and inactive are the calls of the source.

Experiments:
Experiment in all cases: NCI-60 one-dose screen, 48 h (100 = growth as untreated, 0 = no growth, -100 = all killed)
Settings in all cases: 10 µM
SK-MEL-2 melanoma = tested on: SK-MEL-2 melanoma
EKVX NSCLC = tested on: EKVX NSCLC
SN12C renal = tested on: SN12C renal
UO-31 renal = tested on: UO-31 renal
TK-10 renal = tested on: TK-10 renal
ACHN renal = tested on: ACHN renal
CAKI-1 renal = tested on: CAKI-1 renal
A498 renal = tested on: A498 renal
CCRF-CEM leukemia = tested on: CCRF-CEM leukemia
MOLT-4 leukemia = tested on: MOLT-4 leukemia

Cc1cc(C)nc(NS(=O)(=O)c2ccc(Nc3nc4nc(NCc5ccccc5)nc(-c5ccc(O)cc5)c4c(=O)[nH]3)cc2)n1
growth (SK-MEL-2 melanoma): 4.65% (active)
growth (EKVX NSCLC): 26.7%
growth (SN12C renal): 33.1%
growth (UO-31 renal): 10.9%
growth (TK-10 renal): 10.3%
growth (ACHN renal): 15.6%
growth (CAKI-1 renal): 33.1%
growth (A498 renal): 42.5%
growth (CCRF-CEM leukemia): 19.6%
growth (MOLT-4 leukemia): -1.75% (active)

Cc1cccc(N=Cc2ccccc2O)c1C
growth (SK-MEL-2 melanoma): 129%
growth (EKVX NSCLC): 93.7%
growth (SN12C renal): 89.6%
growth (UO-31 renal): 105%
growth (TK-10 renal): 121%
growth (ACHN renal): 110%
growth (CAKI-1 renal): 92.4%
growth (A498 renal): 106%
growth (CCRF-CEM leukemia): 101%
growth (MOLT-4 leukemia): 98.1%

COc1ccc2nc3cc(Cl)ccc3c(NCCCNCCO)c2c1
growth (SK-MEL-2 melanoma): -87.7% (active)
growth (EKVX NSCLC): -12.9% (active)
growth (SN12C renal): 5.95% (active)
growth (UO-31 renal): -11.5% (active)
growth (TK-10 renal): -29.4% (active)
growth (ACHN renal): -9.61% (active)
growth (CAKI-1 renal): 18.7%
growth (A498 renal): -57% (active)
growth (CCRF-CEM leukemia): -1.87% (active)
growth (MOLT-4 leukemia): 2.6% (active)

C=CCNCCN1C(=O)c2ccc3c4c(ccc(c24)C1=O)C(=O)N(CCNCC=C)C3=O
growth (SK-MEL-2 melanoma): -45.9% (active)
growth (EKVX NSCLC): -82% (active)
growth (SN12C renal): -78% (active)
growth (UO-31 renal): -58.4% (active)
growth (TK-10 renal): -6.43% (active)
growth (ACHN renal): -56.3% (active)
growth (CAKI-1 renal): -64.2% (active)
growth (A498 renal): -73.7% (active)
growth (CCRF-CEM leukemia): 4.83% (active)
growth (MOLT-4 leukemia): -18.3% (active)

CC(C)c1cc(N=O)cc(C(C)C)c1O
growth (SK-MEL-2 melanoma): 107%
growth (EKVX NSCLC): 105%
growth (SN12C renal): 94.2%
growth (UO-31 renal): 90.2%
growth (TK-10 renal): 115%
growth (ACHN renal): 98.6%
growth (CAKI-1 renal): 95.2%
growth (A498 renal): 108%
growth (CCRF-CEM leukemia): 101%
growth (MOLT-4 leukemia): 89.1%

COc1ccc(/C=C2/SC(=S)NC2=O)c(OC)c1OC
growth (SK-MEL-2 melanoma): 87.4%
growth (EKVX NSCLC): 65.9%
growth (SN12C renal): 78.7%
growth (UO-31 renal): 42.5%
growth (TK-10 renal): 81.3%
growth (ACHN renal): 77.4%
growth (CAKI-1 renal): 64.3%
growth (A498 renal): 54.2%
growth (CCRF-CEM leukemia): 76.8%
growth (MOLT-4 leukemia): 90.1%

CCN(CC)CCN1c2nc3ccccc3cc2Sc2cc3ccccc3nc21
growth (SK-MEL-2 melanoma): -35.9% (active)
growth (EKVX NSCLC): -3.38% (active)
growth (SN12C renal): 27%
growth (UO-31 renal): -64.1% (active)
growth (TK-10 renal): 82%
growth (ACHN renal): 24.9%
growth (CAKI-1 renal): 8.6% (active)
growth (A498 renal): 25.7%
growth (CCRF-CEM leukemia): -27.3% (active)
growth (MOLT-4 leukemia): -47.8% (active)

CCOC(=O)CN(c1sc(C)c(C)c1C(=O)OCC)S(=O)(=O)c1ccc(C)cc1
growth (SK-MEL-2 melanoma): 127%
growth (EKVX NSCLC): 101%
growth (SN12C renal): 87%
growth (UO-31 renal): 80.7%
growth (TK-10 renal): 121%
growth (ACHN renal): 98.1%
growth (CAKI-1 renal): 72.8%
growth (A498 renal): 106%
growth (CCRF-CEM leukemia): 94.4%
growth (MOLT-4 leukemia): 97%

CC[C@@H]1NC(=O)[C@H]([C@H](O)[C@H](C)C/C=C/c2ccc(CN3C(=O)CCCC3=O)cc2)N(C)C(=O)[C@H](C(C)C)N(C)C(=O)[C@H](CC(C)C)N(C)C(=O)[C@H](CC(C)C)N(C)C(=O)[C@@H](C)NC(=O)[C@H](C)NC(=O)[C@H](CC(C)C)N(C)C(=O)[C@H](C(C)C)NC(=O)[C@H](CC(C)C)N(C)C(=O)CN(C)C1=O
growth (SK-MEL-2 melanoma): 38.2%
growth (EKVX NSCLC): 37.4%
growth (SN12C renal): 71.1%
growth (UO-31 renal): 49.7%
growth (TK-10 renal): 39.8%
growth (ACHN renal): 40.3%
growth (CAKI-1 renal): 77.3%
growth (A498 renal): 4.54% (active)
growth (CCRF-CEM leukemia): 11.6%
growth (MOLT-4 leukemia): 21.8%

CNS(=O)(=O)Oc1ccc(-c2sc3cc(OS(=O)(=O)NC)ccc3c2C(=O)c2ccc(OCCN3CCCCC3)cc2)cc1
growth (SK-MEL-2 melanoma): 83.7%
growth (EKVX NSCLC): 79.6%
growth (SN12C renal): 79.5%
growth (UO-31 renal): 50.9%
growth (TK-10 renal): 99.5%
growth (ACHN renal): 96.8%
growth (CAKI-1 renal): 59.3%
growth (A498 renal): 76.2%
growth (CCRF-CEM leukemia): 46.5%
growth (MOLT-4 leukemia): 23.2%

CN1CCN(CCCn2c(=O)c3sc4ncccc4c3n3nnc(-c4ccccc4)c23)CC1
growth (SK-MEL-2 melanoma): -10.7% (active)
growth (EKVX NSCLC): 2.42% (active)
growth (SN12C renal): 47.5%
growth (UO-31 renal): -74.5% (active)
growth (TK-10 renal): -44.3% (active)
growth (ACHN renal): -6.48% (active)
growth (CAKI-1 renal): -39.2% (active)
growth (A498 renal): 64.6%
growth (CCRF-CEM leukemia): -14.7% (active)
growth (MOLT-4 leukemia): -20% (active)

CC(C)(C)OC(=O)CC(S(=O)(=O)c1ccccc1)S(=O)(=O)c1ccccc1
growth (SK-MEL-2 melanoma): 114%
growth (EKVX NSCLC): 112%
growth (SN12C renal): 96.1%
growth (UO-31 renal): 61.4%
growth (TK-10 renal): 21.4%
growth (ACHN renal): 17.8%
growth (CAKI-1 renal): 90.6%
growth (A498 renal): 102%
growth (CCRF-CEM leukemia): 46.9%
growth (MOLT-4 leukemia): 82.7%

O=C(CSc1nnc(-c2cccnc2SCc2ccccc2)o1)Nc1nc(Cl)cc(Cl)n1
growth (SK-MEL-2 melanoma): 102%
growth (EKVX NSCLC): 103%
growth (SN12C renal): 103%
growth (UO-31 renal): 67.7%
growth (TK-10 renal): 109%
growth (ACHN renal): 103%
growth (CAKI-1 renal): 95.8%
growth (A498 renal): 112%
growth (CCRF-CEM leukemia): 101%
growth (MOLT-4 leukemia): 95.7%

c1ccc(CCCCc2ccc3ccccc3n2)cc1
growth (SK-MEL-2 melanoma): 94.3%
growth (EKVX NSCLC): 98.1%
growth (SN12C renal): 105%
growth (UO-31 renal): 91.4%
growth (TK-10 renal): 90.2%
growth (ACHN renal): 103%
growth (CAKI-1 renal): 99.4%
growth (A498 renal): 94.5%
growth (CCRF-CEM leukemia): 99.8%
growth (MOLT-4 leukemia): 97.3%

COc1cc(/C=C2\CCCC3=C2N=C2SC(C)=CN2C3c2cc(OC)c(OC)c(OC)c2)cc(OC)c1OC (stereo not given)
growth (SK-MEL-2 melanoma): -19.6% (active)
growth (EKVX NSCLC): 19.6%
growth (SN12C renal): -23.6% (active)
growth (UO-31 renal): -37.2% (active)
growth (TK-10 renal): 2.25% (active)
growth (ACHN renal): -78.6% (active)
growth (CAKI-1 renal): 11.1%
growth (A498 renal): -30.9% (active)
growth (CCRF-CEM leukemia): 1.41% (active)
growth (MOLT-4 leukemia): 1.02% (active)

CCN(CCCNc1cc2c(c(N)c1S(=O)(=O)O)C(=O)c1ccccc1C2=O)c1ccccc1
growth (SK-MEL-2 melanoma): 103%
growth (EKVX NSCLC): 103%
growth (SN12C renal): 87.4%
growth (UO-31 renal): 75.2%
growth (TK-10 renal): 116%
growth (ACHN renal): 103%
growth (CAKI-1 renal): 95.7%
growth (A498 renal): 103%
growth (CCRF-CEM leukemia): 102%
growth (MOLT-4 leukemia): 108%

O=C1OC(C(Cl)(Cl)Cl)OC1C(Cl)(Cl)Cl (stereo not given)
growth (SK-MEL-2 melanoma): 102%
growth (EKVX NSCLC): 106%
growth (SN12C renal): 97.1%
growth (UO-31 renal): 89.4%
growth (TK-10 renal): 110%
growth (ACHN renal): 113%
growth (CAKI-1 renal): 113%
growth (A498 renal): 109%
growth (CCRF-CEM leukemia): 104%
growth (MOLT-4 leukemia): -10.8% (active)

N#Cc1ccc(C(=O)CSc2nccc(Nc3ccc(C(=O)O)cc3)n2)cc1
growth (SK-MEL-2 melanoma): 106%
growth (EKVX NSCLC): 108%
growth (SN12C renal): 103%
growth (UO-31 renal): 84.7%
growth (TK-10 renal): 110%
growth (ACHN renal): 107%
growth (CAKI-1 renal): 99.7%
growth (A498 renal): 95.7%
growth (CCRF-CEM leukemia): 94%
growth (MOLT-4 leukemia): 104%

Cc1ccc(-n2nnnc2N)c(C)c1
growth (SK-MEL-2 melanoma): 114%
growth (EKVX NSCLC): 98.5%
growth (SN12C renal): 113%
growth (UO-31 renal): 94.6%
growth (TK-10 renal): 136%
growth (ACHN renal): 102%
growth (CAKI-1 renal): 94.5%
growth (A498 renal): 80%
growth (CCRF-CEM leukemia): 112%
growth (MOLT-4 leukemia): 109%

O=C1/C=C/[C@@H](O)[C@@H]2C[C@@H](O)C[C@H]2/C=C/CCC[C@@H](C(F)(F)F)O1
growth (SK-MEL-2 melanoma): 86.3%
growth (EKVX NSCLC): 90.4%
growth (SN12C renal): 90.3%
growth (UO-31 renal): 47.6%
growth (TK-10 renal): 73.7%
growth (ACHN renal): 98.3%
growth (CAKI-1 renal): 98.4%
growth (A498 renal): 84.8%
growth (CCRF-CEM leukemia): 92.2%
growth (MOLT-4 leukemia): 84.7%

CCOC(=O)C1=CSC2=NC3=C(CCC/C3=C\c3ccc(Cl)cc3)C(c3ccc(Cl)cc3)N12 (stereo not given)
growth (SK-MEL-2 melanoma): 106%
growth (EKVX NSCLC): 91.6%
growth (SN12C renal): 95%
growth (UO-31 renal): 95.2%
growth (TK-10 renal): 119%
growth (ACHN renal): 107%
growth (CAKI-1 renal): 103%
growth (A498 renal): 78.1%
growth (CCRF-CEM leukemia): 87.8%
growth (MOLT-4 leukemia): 82.2%

COc1ccc(/C=C2\CCCC3=C2N=C2SC(C)=CN2C3c2ccc(OC)cc2)cc1 (stereo not given)
growth (SK-MEL-2 melanoma): 98.6%
growth (EKVX NSCLC): 99.4%
growth (SN12C renal): 104%
growth (UO-31 renal): 82.1%
growth (TK-10 renal): 116%
growth (ACHN renal): 106%
growth (CAKI-1 renal): 96.4%
growth (A498 renal): 76.8%
growth (CCRF-CEM leukemia): 104%
growth (MOLT-4 leukemia): 103%

NS(=O)(=O)Oc1ccc(-c2ccc3sccc3c2)cc1
growth (SK-MEL-2 melanoma): 105%
growth (EKVX NSCLC): 13.3%
growth (SN12C renal): 94.3%
growth (UO-31 renal): 82.1%
growth (TK-10 renal): 94%
growth (ACHN renal): 94.1%
growth (CAKI-1 renal): 83.6%
growth (A498 renal): 99.8%
growth (CCRF-CEM leukemia): 108%
growth (MOLT-4 leukemia): 97.4%

OCC1OC2C(NC(=S)N2c2ccccc2)C(O)C1O (stereo not given)
growth (SK-MEL-2 melanoma): 111%
growth (EKVX NSCLC): 101%
growth (SN12C renal): 91.1%
growth (UO-31 renal): 101%
growth (TK-10 renal): 109%
growth (ACHN renal): 103%
growth (CAKI-1 renal): 91.4%
growth (A498 renal): 95.1%
growth (CCRF-CEM leukemia): 93.6%
growth (MOLT-4 leukemia): 107%
